According to PubChem BioAssay:
A number with no mark means an inactive call. Active and inactive are the calls of the source. Rule as the data show it: active = fold change permeability below about 0.7 or above about 1.3; inactive = in between.

experiment: compounds altering in vitro BBB leakiness – cell-based, FITC-avidin fluorescence, HTS, primary screen (AID 1963498); conditions: brain endothelial barrier, actives lie on both sides; also: test concentration not given here

SMILES | fold change permeability
CC(=O)OCC1=C(C(=O)[O-])N2C(=O)[C@@H](NC(=O)CCC[C@@H](N)C(=O)[O-])[C@H]2SC1.[Zn+2] | 1
CC1OC(C[N+](C)(C)C)CC1O (stereo not given) | 0.9
CC[C@@H](CO)NC(=O)[C@@H]1C=C2c3cccc4c3c(cn4C)C[C@H]2N(C)C1 | 0.7 (active)
c1ccc2c(c1)OCC(C1=NCCN1)O2 (stereo not given) | 2.1 (active)
NC(=O)COc1c(F)cc(SCCNS(=O)(=O)c2ccccc2)cc1F | 0.9
COc1cc2c(c(OC)c1OC)-c1ccc(SC)c(=O)cc1[C@@H](NC(C)=O)CC2 | 1.7 (active)
O=C1C=CC(=O)C=C1 | 1
NNC(N)=O | 1
N[C@@H](Cn1oc(=O)[nH]c1=O)C(=O)O | 1.1
O=C(O)CC[N+](=O)[O-] | 0.9
COc1ccc(C(=O)N2CCCC2=O)cc1 | 1
C=C(C)[C@H]1CN[C@H](C(=O)O)[C@H]1CC(=O)O | 1.8 (active)
NC1CCc2cc(O)c(O)cc2C1 (stereo not given) | 0.7 (active)
CCC1(c2ccc(N)cc2)CCC(=O)NC1=O (stereo not given) | 1
CC(C)(C)c1o[nH]c(=O)c1CC(N)C(=O)O (stereo not given) | 1.1
C=CCN1C[C@H](C)N([C@H](c2ccc(C(=O)N(CC)CC)cc2)c2cccc(OC)c2)C[C@H]1C | 0.7 (active)
CN1C2CCC1CC(OC(c1ccccc1)c1ccccc1N)C2 (stereo not given) | 1.1
CC(C)=CCOc1c2occc2cc2ccc(=O)oc12 | 1.5 (active)

SMILES | fold change permeability
NCCc1ccc(S(=O)(=O)F)cc1 | 1
NC(=NCCC[C@H](N)C(=O)O)N[N+](=O)[O-] | 1
CC1OC1P(=O)(O)O (stereo not given) | 1.1
Cc1nccc2c1[nH]c1ccccc12 | 1.2
CC(C)(C)c1cc(C(C)(C)C)c2c(c1)C(O)(C(F)(F)F)C(=O)O2 (stereo not given) | 1.2
NC(=O)c1cc(N2CC2)c([N+](=O)[O-])cc1[N+](=O)[O-] | 1
c1ccc2sc(C3(N4CCCCC4)CCCCC3)cc2c1 | 1
Fc1ccc(C(OCCN2CCN(CCCc3ccccc3)CC2)c2ccc(F)cc2)cc1 | 1.6 (active)
O=C[C@H](Cl)[C@@H](O)[C@H](O)[C@H](O)CO | 1.1
CCN1CCN(C(=O)Cc2ccc(Nc3ncc(F)c(Nc4ccc(C(=O)Nc5ccccc5Cl)cc4)n3)cc2)CC1 | 1.1
CN1CC[C@@]2(C)c3cc(O)ccc3N(C)C12 (stereo not given in full) | 1.3 (active)
CC(C)Oc1cccnc1N(C)C1CCN(Cc2ccccc2)CC1 | 1.5 (active)
CC(CCc1ccccc1)NC(C)C(O)c1ccc(O)cc1 (stereo not given) | 0.8
COc1cc2c3c(c1OC)-c1ccccc1C[C@H]3N(C)CC2 | 1.9 (active)
Cc1cccc(C)c1NC1=NCCCS1 | 1.9 (active)
NCCc1c[nH]c2ccc(C(N)=O)cc12 | 1
CC(N)Cc1c[nH]c2ccc(OCc3cccs3)cc12 (stereo not given) | 1.3 (active)
